Compounds without any hit were thinned out: in the full panel of roughly 79,000, 15% have a hit. Rule as the data show it: active = growth inhibition above about 70%; inactive = the rest.
Tests used:
[1] = NCI Yeast Anticancer Drug Screen. Data for the rad50 strain (AID 155);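 also: 0% = growth of vehicle-only cultures of the same strain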; settings: S. cerevisiae rad50 strain growth inhibition; at 50.0 µM; hits give high values
Outline: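 Genetically altered yeast (DNA repair pathway); compound treatment; growth inhibition vs vehicle ctrl.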

[2] = NCI Yeast Anticancer Drug Screen. Data for the mec2-1 strain (AID 157); settings: S. cerevisiae mec2-1 strain, at 50.0 µM, hits give high values
Outline: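 Yeast mec2-1 mutant treated with compound. Readout: growth inhibition vs vehicle controls.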

[3] = NCI Yeast Anticancer Drug Screen. Data for the sgs1 mgt1 strain (AID 161);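 also: 0% = growth of cultures given vehicle only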; settings: S. cerevisiae sgs1 mgt1 strain, at 50.0 µM, hits give high values
Outline: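 Mutant yeast exposed to compound; growth scored against vehicle-only wells.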

[4] = NCI Yeast Anticancer Drug Screen. Data for the cln2 rad14 strain (AID 165);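 also: 0% = growth equal to vehicle treated cultures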; settings: S. cerevisiae cln2 rad14 strain, at 50.0 µM, hits give high values
Outline: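 cln2 rad14 yeast strain; compound exposure; growth inhibition read vs vehicle controls.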

[5] = NCI Yeast Anticancer Drug Screen. Data for the bub3 strain (AID 167); settings: S. cerevisiae bub3 mutant strain, at 50.0 µM, hits give high values
Outline: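 Yeast carrying a defined mutation is treated with each compound, and growth is compared with that of vehicle-exposed cells to give inhibition.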

[6] = NCI Yeast Anticancer Drug Screen. Data for the mlh1 rad18 strain (AID 175); settings: S. cerevisiae mlh1 rad18 strain growth inhibition; at 50.0 µM; hits give high values
Outline: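 Yeast w/ defined DNA-repair lesions; compound exposure; growth vs vehicle controls → % inhibition.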

Measured: growth inhibition

C/C=C/C#CC#C/C=C/C=C/CC
inactive: [1] 10.1% | [2] 0.7% | [3] -1.35% | [4] 8.6% | [5] 16.6% | [6] -2.05%

CC[O-].CC[O-].COc1ccc(C(=O)[CH-]C(C)=O)cc1OC.COc1ccc(C(=O)[CH-]C(C)=O)cc1OC.[Ti+4]
inactive: [1] -17.4% | [2] 18.5% | [3] -2.7% | [4] 9.85% | [5] 29.9% | [6] -10.3%

Cc1[nH]nc(C(=O)O)c1N
inactive: [1] -18.2% | [2] -20.6% | [3] -14.6% | [4] -16.1% | [5] -13.4% | [6] -7.2%

Clc1ccc2c(c1)nnn1nccc21
inactive: [1] 16.4% | [2] 17.6% | [3] -9.8% | [4] 10.9% | [5] 13.8% | [6] 14.8%

COc1cc2c(cc1OC)C(CS(C)=O)Cc1cc(OC)c(OC)cc1N(C)CCC2 (stereo unspecified)
inactive: [1] 10.5% | [2] 19.4% | [3] 14.2% | [4] 10.6% | [5] -1.55% | [6] 29.9%

O=[N+]([O-])c1cc(Cl)cc2c1-c1c(Cl)cc(Cl)cc1C2
inactive: [1] 16.8% | [2] 28.3% | [3] 7.65% | [4] 20.8% | [5] -6.25% | [6] 4.05%

O=P1(O)c2ccccc2CSCc2ccccc21
inactive: [1] 24.4% | [2] -7.35% | [3] -11.8% | [4] -2.8% | [5] -2.65% | [6] -31.8%

COc1cc(C=Nc2ccc(C)c(Cl)c2)ccc1OC(=O)c1ccccc1
inactive: [1] -22.2% | [2] -9.05% | [3] -8.3% | [4] -12.8% | [5] 3.5% | [6] -0.3%

CCCCCCCCCCCCCCCc1c(NC(C)(CC(C)(C)O)[P+](=O)O)c(=O)n(C)n1C (stereo unspecified)
inactive: [1] -52.2% | [2] -31.1% | [3] -30.9% | [4] -25.2% | [5] -33.8% | [6] -33.4%

N#CCN1C(=O)c2ccccc2C1=O
inactive: [1] 6% | [2] -2.85% | [3] 1.45% | [4] 2.15% | [5] 3.15% | [6] -15.8%

CN(N)C(=O)Nc1cccc(Cl)c1
inactive: [1] 13.1% | [2] 8.55% | [3] 16.4% | [4] -5.25% | [5] 2.7% | [6] 17.3%

O=C1c2ccccc2C(=O)c2c1ccc1c2N=C(c2ccc(Br)cc2)CC(c2cccc3ccccc23)N1 (stereo unspecified)
inactive: [1] -22.1% | [2] 11.6% | [3] 17.9% | [4] 10.2% | [5] 9.95% | [6] -11.6%

NC(=O)/N=C/NC(N)=O
inactive: [1] 21.6% | [2] -14.3% | [3] 21.8% | [4] -5.3% | [5] -24.5% | [6] 2.65%

Cc1nc2ccccc2o1
inactive: [1] 19.9% | [2] 39.5% | [3] 13.1% | [4] 14.9% | [5] -1.6% | [6] -10.4%

CCCCCCCCCCC1SCC(=O)N1c1nncs1 (stereo unspecified)
inactive: [1] 13.2% | [2] 0.75% | [3] 16.6% | [4] 10.2% | [5] 4.2% | [6] 4.25%

O=C(O)c1c(Cl)ccc([N+](=O)[O-])c1Cl
inactive: [1] -4.45% | [2] -24.2% | [3] -8.95% | [4] 8.8% | [5] -10.6% | [6] -1.45%

NSC(=S)NCc1ccco1
inactive: [1] 1% | [2] -2.95% | [3] 7.75% | [4] -52.1% | [5] 15.8% | [6] 13.7%

C(=C/c1ccc(/C=C/C=C\c2ccccc2)cc1)/C=C/c1ccccc1
inactive: [1] -4.1% | [2] -2.25% | [3] 13.8% | [4] -50.6% | [5] -2.1% | [6] -12.2%

Cc1ncc(CSc2ccccc2N)c(CO)c1O
inactive: [1] -10.8% | [2] -10.1% | [3] -22.5% | [4] 48.2% | [5] 5.5% | [6] -4.55%

COc1ccc(C(Br)C(Br)C(=O)C(C)(C)C)cc1 (stereo unspecified)
inactive: [1] -2.95% | [2] 8.75% | [3] 6.2% | [4] -21.6% | [5] 31.6% | [6] 30.4%

Clc1ccccc1-c1c2ccccc2cc2c1ccc1ccccc12
inactive: [1] -12.1% | [2] -14.5% | [3] -7.75% | [4] -0.85% | [5] 5.45% | [6] -4.7%

O=c1[nH]c2cc3ccccc3cc2c2ccccc12
inactive: [1] 21.9% | [2] 9.6% | [3] 0.8% | [4] -15.7% | [5] -1.7% | [6] 14.2%

O=c1[nH]nc(Cc2ccccc2)n1/N=C/c1cccnc1
inactive: [1] 28.8% | [2] 30.9% | [3] 37% | [4] 35.7% | [5] 30.2% | [6] 45.6%

O=C(O)COc1cc(-c2ccccc2)nc2ccc(F)cc12
inactive: [1] -3% | [2] 16.6% | [3] 31.5% | [4] 7.25% | [5] 3.1% | [6] 10.2%

CCCCCCCNC(=O)C(Cl)Cl
inactive: [1] 7.85% | [2] -16.8% | [3] -6.65% | [4] -2.55% | [5] 39.8% | [6] 7.4%

CC(O)CC1CC(=O)CCC1=O (stereo unspecified)
inactive: [1] 0.35% | [2] -18.1% | [3] -10.7% | [4] -29.2% | [5] -5.85% | [6] 8.3%

CCSSC12CCCN1C(=O)C1CCCN1C2=O (stereo unspecified)
inactive: [1] 49% | [2] 40.9% | [3] 9.4% | [4] -40% | [5] 20.6% | [6] 20.4%

COc1cccc(NC(=O)C(=O)C(C(=O)c2ccccc2F)C2OC(=O)c3ccccc32)c1 (stereo unspecified)
inactive: [1] 15.6% | [2] 0.95% | [3] 35.5% | [4] 18.9% | [5] 7.85% | [6] 3.85%

COc1cc(C2c3cc4c(cc3OC(NC3CCCCC3)C2C)OCO4)cc(OC)c1OC (stereo unspecified)
inactive: [1] -0.35% | [2] -9.4% | [3] -2.4% | [4] 27.8% | [5] 24.6% | [6] -20.9%

CN1CCOc2c1cnn(CCO)c2=O
inactive: [1] -52.2% | [2] -15.4% | [3] -22.4% | [4] -10.4% | [5] -4.2% | [6] -7.6%

C=C(C)C1CC/C(C)=C/CC[C@]2(C)O[C@H]2CC/C(COC(C)=O)=C\[C@@H]1O (stereo partly specified)
inactive: [1] -7.9% | [2] -8.7% | [3] 2.2% | [4] 3.65% | [5] -18.6% | [6] -54.6%

CCCS(=O)(=O)N(CC)CC
inactive: [1] -0.4% | [2] -10.8% | [3] -1.9% | [4] -27.5% | [5] -5.65% | [6] -15.4%

COc1ccc(NC(=O)C(=O)C2CNC(=O)NC2=O)c(OC)c1 (stereo unspecified)
inactive: [1] -9.2% | [2] -5.8% | [3] -17.6% | [4] -6.65% | [5] -13.1% | [6] -17.3%

COc1ccc(/C=C/C(=O)c2c(-c3ccccc3)nn(C)c(=O)c2N2CCCCC2)cc1
inactive: [1] 7.8% | [2] -8.5% | [3] -10.8% | [4] 26.5% | [5] 7.05% | [6] 1.7%

CC1=CC(=O)C(C(C)C)=CC1=O
inactive: [1] -9.55% | [2] 7.25% | [3] -4.25% | [4] 22.6% | [5] 4.7% | [6] 0.5%

CC(C)c1ccc2c(c1)CC[C@H]1[C@](C)(COCCC#N)CCC[C@]21C
inactive: [1] -10.9% | [2] -28.2% | [3] -14.2% | [4] -63.1% | [5] -17.1% | [6] -30%

CC1=NN2C(=O)CSC2=NC(C)(C)C1
inactive: [1] -5.35% | [2] -12.8% | [3] 7.45% | [4] 25.9% | [5] -5.75% | [6] -9.95%

CN1C(=O)C(=O)C(c2ccccc2)(c2ccccc2)C1=O
inactive: [1] 9.45% | [2] -4.55% | [3] 12.4% | [4] -53.2% | [5] 8.75% | [6] -10.8%

O=C(N/N=C/c1ccc(Cl)c([N+](=O)[O-])c1)C(O)(c1ccccc1)c1ccccc1
inactive: [1] 10.2% | [2] -2.7% | [3] 12.4% | [4] -4.45% | [5] -1% | [6] -19.1%

COc1ccc2[nH]cc(C=O)c2c1
inactive: [1] 13.3% | [2] -2.95% | [3] -1.65% | [4] 7.25% | [5] -2.1% | [6] 3.5%

CC1=NN2C(=O)C(c3ccccc3)SC2=NC(C)(C)C1 (stereo unspecified)
inactive: [1] 13.1% | [2] -18.9% | [3] 4.05% | [4] 26.6% | [5] -9.15% | [6] -7.25%
